Assay outcomes deposited in PubChem by National Center for Advancing Translational Sciences (NCATS).
CHX counter: counter-screen for Shiga toxin inhibitors: cycloheximide protein synthesis inhibition. cell reporter, cycloheximide protein synthesis inhibition counterscreen. max response, %. actives 12% (n = 300,000). AID 2314; in the data active = max response mostly above about 13%, no sharp cut-off; inactive = mostly below about 14%; also: read at 38.3 µM for the half of the compounds with a filed dose; 0% is about no effect
FMDV antiviral: blocks foot and mouth disease virus. AID 1159524. Potency, µM (top dose mostly 57.9 µM), without a hit: at the highest dose activity change, negative = inhibition, usual class: inhibitors. FMDV antiviral cell-based qHTS. actives 1.2% (n = 410,000); calls by dose curve; tested in HEK293T cells; also: read-out not given here; potency is read from the fitted curve at half-maximal effect; % is scaled to controls: 0 for no effect and ±100 for the full control effect; nearly all actives have a fitted effect of over 45% in size
Sm TGR inh: S. mansoni TGR enzyme inhibition. Q962Y6. purified TGR, DTNB reduction, TNB absorbance 405 nm. Potency, µM (titrated, usually from 114 µM), for the others: at the top dose activity change, negative = inhibition, most hits filed as inhibitors. actives 3% (n = 360,000). AID 485364; active = well fitted inhibition curve with a large enough effect; inconclusive = small, poorly fitted or top-dose-only effect; inactive = no such curve, though single readings can be large or run the other way; also: potency is read from the fitted curve at half-maximal effect; % is scaled to controls: 0 for no effect and ±100 for the full control effect; nearly all actives have a fitted effect of over 60% in size
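TGR 20 nM + NADPH 100 uM (dispensed conc.), cpd preinc 15 min RT; start with NADPH (500 uM addition) then DTNB (15 mM addition). Kinetic TNB absorbance, 405 nm filter. Four-parameter Hill fit across titration.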
Shiga inhibitor: blocks Shiga toxin action in Vero cells; Vero cells, Shiga toxin protein synthesis inhibition reporter; inhibition, % at 38.7 µM; actives 9.2% (n = 290,000); AID 2315; in the data active = inhibition mostly above about 28%, no sharp cut-off; inactive = mostly below about 43%; also: 0% is about no effect
Active calls of the source: *; ? = inconclusive; . = no result shown; ! = not confirmed by another sample; [ ] = dose if it differs, or a comment. Hits are enriched below; roughly 12% of the tested compounds scored in any of these assays.

SMILES	CHX counter	FMDV antiviral	Sm TGR inh	Shiga inhibitor
O=C(Nc1nccs1)c1ccc(S(=O)(=O)N2CCOCC2)cc1	15.2*	-26.5%	5.9%	44.2
CCOc1ccc(-c2cc3c(=O)n(CC(=O)NCc4ccc(F)cc4)ccn3n2)cc1	.	25.3%	-0.1%	.
CCCCN(c1ccccc1)c1ncnc2c1cnn2-c1ccc(Cl)cc1	.	-2.6%	3.2%	.
Cn1c(SCC#N)nnc1-c1ccc2c(c1)OCO2	-2.1	-21.0%	-0.1%	-3.2
CCN1CCN(Cc2nc3cc(NC(=O)c4ccccc4[N+](=O)[O-])ccc3n2CC)CC1	.	1.1%	1.0%	.
CCOC(=O)N1CCN(C(=O)CCSc2ccccc2)CC1	53.8*	40.2%	1.6%	85.4*
COc1cccc(Nc2ncnc3sc(C)cc23)c1	41.3*	46.8%	-8.7%	74.6*
Nc1cccc(-c2cnc3ccccc3n2)c1	63.9*	21.4%	1.0%	63.1*
O=c1c2ccccc2nc(-c2ccc(-c3ccccc3)cc2)n1-c1ccncc1	25.8*	.	6.3%	21.4
O=C(Nc1ccccn1)c1cc2cc([N+](=O)[O-])ccc2s1	40.5*	46.8%	-14.2%	79.4*
CC1CCCC(C)N1C(=O)CSc1nnc(C2CCCCC2)o1 (configuration not stated)	46.0*	38.5%	-5.3%	92.5*
CN1CCN(c2nc(-c3cc4ccccc4o3)cs2)CC1	48.2*	38.4%	-1.7%	84.5*
COc1ccc(-c2cnnn2-c2ccc(NC(=O)c3c(F)cccc3F)cc2)cc1	.	-27.4%	-8.0%	.
Cc1c(-c2ccccc2)c(=O)oc2c(CN3CCN(C)CC3)c(O)ccc12	.	-16.8%	30.0%	.
Cc1cccc(-c2nc(S(=O)(=O)c3ccc(F)cc3)c(N3CCN(c4ccccc4)CC3)o2)c1	.	-11.4%	-0.1%	.
COc1cc(OC)cc(C2=Nn3c(nnc3-c3ccccc3O)SC2)c1	11.3	.	.	-2.0
COc1ccc(C(=O)Nc2cc(OC)nc(OC)n2)cc1	18.6*	7.2%	-18.2%	52.7*
COc1ccc2c(c1)C(C1=C(O)CC(C)(C)CC1=O)C1=C(CC(C)(C)CC1=O)O2 (configuration not stated)	-2.5	10.4%	-25.5%	-8.1
Cc1cccc(NC(=O)c2ccc(COc3ccc4ccccc4c3)o2)n1	14.0	14.3%	-9.3%	10.6
CCC1(c2ccc(C)cc2)C(=O)NC(=S)NC1=O	.	-11.7%	.	.
OC(COc1ccc(Cl)cc1Cl)Cn1ccnc1 (configuration not stated)	13.2*	-13.5%	7.1%	17.2
Cc1c(C(=O)N2CCCC2)sc2ncnc(NCCN(C)C)c12	.	-11.6%	.	.
CSc1ncc(Cl)c(C(=O)Nc2ccc(S(=O)(=O)N3CCC(C)CC3)cc2)n1	.	?	6.8%	.
CN1/C(=C\C(=O)c2cccs2)C(C)(C)c2ccccc21	24.6*	10.3%	-13.3%	16.0
Cc1sc2nc(-c3cccs3)nc(N3CCCN(C)CC3)c2c1C	5.3	.	44.7µM*	33.3
SMILES	CHX counter	FMDV antiviral	Sm TGR inh	Shiga inhibitor
O=C1c2ccccc2C(=O)N1CCCc1nc(-c2ccc(Cl)cc2)no1	-1.4	-26.7%	-23.0%	-15.9
CCCOC(=O)N1CCN(/[N+]([O-])=N/Oc2ccc([N+](=O)[O-])cc2[N+](=O)[O-])CC1	8.0	.	.	15.9
Cc1ccccc1NS(=O)(=O)c1ccc2[nH]cc(C(=O)NC(C)c3ccccc3)c(=O)c2c1 (configuration not stated)	.	-0.6%	2.6%	.
O=C1NN=C(c2ccccc2)CC1c1ccc(Cl)cc1Cl (configuration not stated)	-4.0	-8.5%	6.8%	15.7
CCOc1ccc(-c2nc(CSCC(=O)N3CCN(c4cccc(OC)c4)CC3)c(C)o2)cc1	15.7*	20µM*	?	75.3*
CN(CC(=O)Nc1ccc(F)c(F)c1)S(=O)(=O)c1cccs1	10.1	15.9%	-0.1%	2.1
Cc1cccc(-c2cc(C(=O)Nc3ccc4c(c3)OCCO4)c3ccccc3n2)c1	31.6*	0.0%	9.1%	96.2*
Cc1ccc(/C(N)=N/OC(=O)Cc2cccs2)cc1	50.4*	46.1%	-25.2%	142.6*
Cc1ccc(C(=O)N/N=C/c2ccc(-c3cccc(C(F)(F)F)c3)o2)cn1	-3.9	31.6µM*	3.1%	16.1
O=C(Cc1ccccc1F)Nc1ccc2c(c1)CCC2	28.1	50.6%	1.9%	72.7*
CCN(CC)c1ccc(NC(=O)CSc2nnc(C)c(=O)[nH]2)cc1	.	-11.9%	-16.2%	.
O=[N+]([O-])c1ccccc1S(=O)(=O)NCc1ccco1	-4.5	24.4%	6.3%	-3.4
Cc1ccc(C(=O)N(Cc2cc3cccc(C)c3nc2N2CCC(O)CC2)C2CC2)cc1	.	-12.9%	.	.
CC(=O)c1cc(NC(=O)c2ccccc2)c(=O)oc1C	5.9	-7.7%	35.5µM*	-13.3
CCOC(=O)c1c(-n2c(C)cc(C=C3C(=O)NC(=S)NC3=O)c2C)sc2c1CCCC2	7.3	10µM*	11.2µM*	-1.0
O=C1/C(=C/c2ccccn2)SC(=S)N1NS(=O)(=O)c1ccccc1	11.9	15.0%	44.7µM*	45.2
O=C(NCC(c1cccnc1)N1CCN(Cc2ccccc2)CC1)C(=O)Nc1cccc(F)c1 (configuration not stated)	.	3.1%	-5.7%	.
CCOC(=O)c1sc2nc(-c3ccccc3)ccc2c1N	91.5*	-14.0%	-3.6%	66.9*
Cc1ccc(NC(=O)N2CCCc3ccccc32)cc1	30.7*	43.4%	1.0%	86.1*
COC(=O)c1ccc(CSc2nc3ccc(Cl)cc3[nH]2)o1	-2.0	?	?	-6.4
Nc1nc(COc2ccc(F)cc2)nc(N2CCCCC2)n1	18.8*	15.3%	-3.5%	-9.7
Cc1nc2sccn2c1CN1CCOc2ccc(CN3CCN(c4ccc(F)cc4)CC3)cc2C1	.	8.91µM*	.	.
CN(C)C(=S)N=Nc1[nH]c2ccccc2c1O	39.4*	49.3%	?	65.9*
CN1CCN(C(=O)c2cc3sc4ccccc4c3s2)CC1	38.7*	-9.6%	29.7%	49.2
Cc1ccccc1CSCc1nc(N)nc(Nc2ccccc2C)n1	48.6*	0.0%	-6.8%	84.8*
SMILES	CHX counter	FMDV antiviral	Sm TGR inh	Shiga inhibitor
CCN1CCN(C(=O)CS(=O)(=O)Cc2nc(-c3ccccc3C)oc2C)CC1	-2.2	-10.2%	-19.7%	-4.4
O=C(CNC(=O)c1ccco1)Nc1ccc(N2CCCCCC2)cc1	.	44.9%	-17.1%	.
COc1cc(NC(=O)CCc2ccccc2)nc(OC)n1	35.1*	35.2%	-22.1%	48.1*
COc1cccc(NC(=O)c2c(C)oc3nc(C)nc(N4CCCC4)c23)c1	.	-3.9%	1.7%	.
CCCCOC(=O)c1cc(=O)[nH]c2ccccc12	11.2*	15.4%	-1.2%	12.0
O=C(O)CCCC(=O)Nc1ccc(N2CCCC2)cc1	-1.2	-6.0%	-2.1%	-6.9
Cc1cc(=O)[nH]c2nnc(SCC(=O)Nc3ccc(F)cc3F)n12	.	-11.0%	14.3%	.
CSc1ccccc1OCc1cc(C(=O)NCC(C)Oc2cccnc2)no1 (configuration not stated)	.	-3.7%	.	.
COCCN(C(=O)c1ccco1)c1nc(-c2ccccc2)cs1	9.9	6.5%	63.1µM*	.
CN1CCN(c2ccccc2NC(=O)c2cccs2)CC1	2.3	-19.0%	0.4%	-27.0
O=C(NC1(O)C(=O)c2ccccc2C1=O)c1ccccc1	-1.6	-7.6%	-12.9%	-3.2
